High-throughput results as filed in PubChem BioAssay.
Sampled rows, rich in hits. Any-hit rate of the full collection: about 14%.
Pf growth 96h: inhibits malaria parasite growth, 96 h. P. falciparum luciferase reporter growth, 96 h. Potency, µM (doses to about 28.7 µM), inactives show top-dose activity change, negative = inhibition, usual class: inhibitors. 320,000 tested, 6.9% active; note: potency is the fitted concentration of half-maximal effect
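96 h incubation, 37 C, 5% CO2, of luciferase-reporter P. falciparum-infected RBCs (2% hematocrit, 0.05% parasitemia final) with test compounds; endpoint luminescence.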
HCV inhibitor: HCV inhibition; Huh7.5.1 HCVcc-Cre infection, luciferase reporter, 44 h; Potency, µM (series often up to 41.8 µM), for inactives: at the highest dose activity change, negative = inhibition, hits mostly inhibitors; 340,000 tested, 3.4% active; AID 651820; note: potency is the fitted concentration of half-maximal effect
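After 44 h co-culture of compound, cells and HCVcc-Cre (~0.5 moi), substrate is added for 15 min at room temperature and luciferase measured over 15 sec. Cells were seeded at 1,000/well and pre-cultured 4 h.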
HCMV antiviral: inhibitors of human cytomegalovirus; HFF cells, HCMV-luciferase reporter, 72 h; active compounds read low; activity change, negative = inhibition, % at 57.5 µM; AID 1259415; 410,000 tested, 4.5% active; in the data active = activity change below about -60%; inconclusive = no clear call, values can overlap the other calls; inactive = above about -39%
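Compounds were evaluated in HFFs infected with an HCMV luciferase reporter virus (MOI 1 PFU/cell). Luciferase in lysates collected 72 h post infection served as the replication measure.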
Pf growth 48h: inhibits P. falciparum growth in the first generation, 48 h. Potency, µM (top dose mostly 28.7 µM), without a hit: top-dose activity change, negative = inhibition, usual class: inhibitors. 310,000 tested, 5.9% active. P. falciparum luciferase growth in erythrocytes, 48 h; note: potency is the fitted concentration of half-maximal effect
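In quantitative HTS format, infected erythrocytes bearing luciferase-reporter parasites were treated for a single generation at 37 C. Luminescence after adding detection reagent served as the growth measure.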
Marburg entry inh: inhibitors of Marburg virus binding or cell entry | Marburg virus pseudotyped entry inhibition, cell reporter | Potency, µM (highest dose often 37.8 µM), inactives show at the highest dose activity change, negative = inhibition, actives largely listed as inhibitors | 300,000 tested, 1.8% active; calls by dose curve; tested in HEK293 cells; note: potency is the fitted concentration of half-maximal effect
LASV entry inh: blocks Lassa virus binding to or entry into cells | Lassa virus pseudotype entry inhibition, cell reporter | Potency, µM (series often up to 37.9 µM), inactives show at the top dose activity change, negative = inhibition, most hits filed as inhibitors | 300,000 tested, 1.2% active; calls by dose curve; tested in HEK293 cells; note: potency is the fitted concentration of half-maximal effect; nearly all actives have a fitted effect of over 50% in size
The depositor's hits bear a star; ? = inconclusive; · = no result shown; [ ] = another dose, or the depositor's remark. Unless noted, calls come from the whole dose curve; as a rule, active = well fitted inhibition curve with a large enough effect; inconclusive = small, poorly fitted or top-dose-only effect, or another doubt; inactive = no such curve, though single readings can be large or run the other way. % is set by controls: 0 for no effect and ±100 for the full control effect.

SMILES	Pf growth 96h	HCV inhibitor	HCMV antiviral	Pf growth 48h	Marburg entry inh	LASV entry inh
CC1CCN(S(=O)(=O)c2ccc3nc(Nc4cccc(F)c4)ccc3c2)CC1	·	·	-102*	·	·	-21%[46.1 µM]
COc1ccc2c(C(=O)CCl)c[nH]c2c1	?	?	-101*	15µM*	·	·
O=[N+]([O-])c1ccc(CNCCc2ccccc2)cc1	13µM*	8%	3	20%	·	·
COc1cc2c(cc1NC(=O)COC(=O)Cn1cnc3ccccc31)oc1ccccc12	-2%	2.2µM*	45	63%	?	2%
O=[N+]([O-])c1ccc([As](=O)(O)O)cc1	1.7µM*	·	·	3µM*	·	·
CC1O[C@@H](OCC2O[C@@H](Oc3cc(O)c4c(c3)OC(c3ccc(O)cc3)CC4=O)[C@H](O)[C@@H](O)[C@@H]2O)[C@H](O)[C@H](O)[C@H]1O (stereo partly specified)	10%	1%	5	8%	·	·
CCc1c(-c2ccc(OC)c(OC)c2)ncn1CCc1ccccc1OC	·	·	-28	·	·	·
Cc1ccc(NC(=O)C[n+]2cc(-c3ccccc3)n3c2CCC3)c(C)c1	5.2µM*	-18%	?	?	-9%[46.1 µM]	0%[46.1 µM]
O=C(Cc1ccccc1)NC(C(=O)O)C(O)c1ccc([N+](=O)[O-])cc1 (stereo unspecified)	10µM*	9%	57	23%	·	·
CCOc1cc(S(=O)(=O)NCCc2c(C)[nH]c3ccc(C)cc23)ccc1F	·	·	6	·	·	?
O=C(c1ccccc1)c1cc2ccc(O)cc2oc1=O	0.17µM*	9%	-4	47%	5%	6%
c1cncc(Nc2nc(-c3cccs3)cs2)c1	2.9µM*	3.2µM*	157	2%	1%	16%
CCS(=O)(=O)c1nc(S(=O)(=O)c2ccc(C)cc2)c(N2CC(C)OC(C)C2)s1 (stereo unspecified)	15µM*	-5%	?	-18%	·	·
Cc1ccc(S(=O)(=O)NCCc2cn3ccsc3n2)c(C)c1	·	·	?	·	·	8%[46.1 µM]
CC(C)CCOP(N)(=O)Oc1ccccc1 (stereo unspecified)	2.1µM*	2%	0	-23%	·	·
CC(C)C1C(=O)N(Cc2cn(CCC3OCCCO3)nn2)CCS(=O)(=O)N1Cc1ccc(-c2ccc(F)nc2)cc1 (stereo unspecified)	·	·	1	·	?	·
Clc1cccc(CNc2ccn3nc(-c4cccc(OCc5ccccc5)c4)cc3n2)c1	·	·	-13	·	·	·
COc1ccc(OCC(=O)NCc2nc(-c3ccccc3)no2)cc1	·	22%	-18	·	5%[46.1 µM]	2%
CCN(CC)C(=O)CSc1nc2ccccc2c(=O)n1Cc1ccco1	·	·	-19	·	·	?
CC(C)(C=O)C1=CC(=O)c2ccccc2C1=O	?	7.1µM*	0	?	?	?
COC1(NS(=O)(=O)c2ccc(Br)cc2)C(C)=CC(=O)C=C1C	?	-5%	-10	17%	22%[46.1 µM]	13%[46.1 µM]
O=C(Cc1ccc(Cl)cc1)Nc1ccc2oc(-c3ccc(F)cc3)nc2c1	·	·	-9	·	·	3%[46.1 µM]
CC1(C)S[C@@H]2[C@H](NC(=O)[C@@H](NC(=O)N3CCNC3=O)c3ccccc3)C(=O)N2[C@H]1C(=O)O	-8%[12.8 µM]	·	·	0%[12.8 µM]	·	·
CCCCn1c(=O)c(C(=O)Nc2ccccn2)c(O)c2ccccc21	?	-13%	-78*	8%	·	·
CCc1cccc(NC(=O)c2ccc(CN3C(=O)C(C)=C(c4ccc(OC)cc4)S3(=O)=O)cc2)c1	·	·	-16	·	·	?
SMILES	Pf growth 96h	HCV inhibitor	HCMV antiviral	Pf growth 48h	Marburg entry inh	LASV entry inh
COCCCn1cc(CN2CC(N3CCN(C)CC3)CS2(=O)=O)nn1 (stereo unspecified)	·	·	-30	·	·	·
CN(C(=O)CSc1nc2ncccc2o1)c1ccc(F)cc1	·	·	-33	·	·	8%[46.1 µM]
CC1CCCN(C(=O)C(C)Nc2cc(Cl)ccc2N2CCOCC2)C1 (stereo unspecified)	0.66µM*	-8%	53	?	-9%[46.1 µM]	9%[46.1 µM]
CC1CC(C)CN(C(=O)c2cc(-c3ccncc3)nc3ccccc23)C1 (stereo unspecified)	?	-23%	8	9.3µM*	-37%	-29%
CC1(C)CC2CC(C)(CN2S(=O)(=O)c2ccc(C(=O)Nc3ccc(S(=O)(=O)N4CCOCC4)cc3)cc2)C1 (stereo unspecified)	?	?	-90*	10µM*	2.8µM*	3.5µM*
COc1cc(-c2nc3ncccn3c2Nc2ccc(C)cc2C)ccc1O	·	·	98	·	?	-29%[46.1 µM]
COc1ccc(OC2C(=O)N(c3cc(C)ccc3C)C2c2ccc(OC)c(OC)c2)cc1 (stereo unspecified)	20%	-3%	12	7.4µM*	2%	3%
Cc1cc(C)nc(Nc2cccc(C(F)(F)F)c2)n1	-29%	0%	?	4%	·	·
CCN(CC(=O)Nc1c(F)cccc1F)C(=O)CSCC(=O)Nc1ccc(OC)cc1	5%	12%	?	10%	22%	21%
CS(=O)(=O)c1nc(S(=O)(=O)c2ccc(Cl)cc2)c(N2CCC3(CC2)OCCO3)s1	2.9µM*	?	?	-13%	·	·
Cc1nn(C)c2c1c(-c1ccccc1)cc(=O)n2CC(=O)NC(C)C	·	·	-12	·	·	?
Cc1onc(-c2ccccc2Cl)c1C(=O)NC(=S)Nc1ccccc1F	46%	-6%	?	4.1µM*	·	·
COC(=O)c1ccc(COC(=O)c2ccc(CS(=O)(=O)c3ccc(C)cc3)cc2)cc1	-13%	4%	34	·	4%	-4%
COc1ccc(S(=O)(=O)N2CCOCC2)cc1NC(=O)CN1CCCC1	43%	-9%	-9	33%	?	23%
CCCn1c(NCc2ccccc2C)nc2ccccc21	·	·	42	·	-1%[46.1 µM]	4%[46.1 µM]
O=C(COc1ccc(Cl)cc1)N(Cc1ccc(F)cc1)C1CCS(=O)(=O)C1 (stereo unspecified)	?	15%	?	-4%	·	·
Cc1c(C(c2ccc(F)cc2)c2c(C)n(C)n(-c3ccccc3)c2=O)c(=O)n(-c2ccccc2)n1C	?	3%	19	-8%	·	·
O=C(Cn1ccc2cc(S(=O)(=O)N3CCCCCC3)ccc21)NCCc1ccc(Cl)cc1	·	·	-4	·	·	-2%[46.1 µM]
O=C(NC(=S)Nc1ccc(Br)c(Cl)c1)C1CC1	?	10µM*	-6	-1%	·	·
Cn1nc([N+](=O)[O-])nc1Oc1ccc2ccccc2c1	11%	8%	-65*	·	-7%	0%
Cc1ccc2c(c1)NC(=O)C(CC(=O)NCCN(C)C)O2 (stereo unspecified)	1.7µM*	9%	11	·	·	·
